The assay can be described thus: sensitizers of A549 cells to miR-34 induction, primary screen, imaging, A549 dox-inducible miR-34, nuclei and caspase counts (AID 1347080). Also: test concentration not given here. Particulars: A549 miR-34 inducible, Hoechst nuclei count, 48 h.
The mark [1] stands for this setting: stronger effect = lower value, cell number ratio, induced over uninduced.
The mark [2] stands for this setting: measured here: relative caspase fold change +Dox/-Dox.
The mark [3] stands for this setting: measured here: total cells with miR-34 induction, stronger effect = lower value.
Where [4] appears, read: measured here: total cells without miR-34 induction.

Molecules are shown by their SMILES. Activity calls are given as the source filed them.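 The calls were made as follows: active = compounds whose cell count with miR-34 switched on is under 0.7 times the count with it off; inactive = the rest.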

Regarding `CN(C)C(=O)CCSC(SCCC(=O)O)c1cccc(/C=C/c2ccc3ccc(Cl)cc3n2)c1` (configuration not stated), the fold change reads like this: under setting [1], 1 (inactive); under setting [2], 1.76. Besides, the cell count turned out to be 5360 under setting [3] and 5340 under setting [4].
The matching figures for `CCC(C)[C@H]1O[C@]2(C=C[C@@H]1C)C[C@@H]1C[C@@H](C/C=C(\C)[C@@H](OC3C[C@H](OC)C(O[C@H]4C[C@H](OC)[C@@H](NC(C)=O)[C@H](C)O4)[C@H](C)O3)[C@@H](C)/C=C/C=C3\CO[C@@H]4[C@H](O)C(C)=C[C@@H](C(=O)O1)[C@]34O)O2` (some centres not stated): 1.03 (inactive), 0.79, 4370 and 4250.
The matching figures for `CCCCCCCC/C=C\CCCCCCCCCCCCCC(=O)NCCS(=O)(=O)O`: 0.871 (inactive), 0.338, 5170 and 5940.
Taken in the same sequence, the figures for `CCCCC[C@@H](O)/C=C/[C@@H]1[C@H](C/C=C\CCCC(=O)O)[C@@H](O)C[C@H]1O` were 0.832 (inactive), 1.39, 5000 and 6010.
As to `CCCCCCCCCCCCCCCCOC[C@H](COP(=O)([O-])OCC[N+](C)(C)C)OCC`, the fold change runs as follows: under setting [1], 0.91 (inactive); under setting [2], 1.05. The cell count is 5080 under setting [3] and 5580 under setting [4].
The matching figures for `O=P(O)(O)O[C@H]1[C@H](O)[C@@H](O)[C@H](OP(=O)(O)O)[C@@H](OP(=O)(O)O)[C@H]1O`: 1 (inactive), 0.768, 5340 and 5330.
The matching figures for `CCCCCCCCCCCCCCCCCCCCCCC(=O)OCC`: 0.908 (inactive), 0.513, 4740 and 5220.
The matching figures for `CC/C=C\C/C=C\C/C=C\C/C=C\CCCCC(=O)OCC`: 1.03 (inactive), 1.28, 5830 and 5650.
`CCCCCCCC/C=C\CCCCCC(=O)O`: the fold change runs as follows: under setting [1], 0.938 (inactive); under setting [2], 0.407. In addition, the cell count by setting is: under setting [3], 5490; under setting [4], 5860.
The matching figures for `CCCCC[C@@H](O)/C=C/[C@H]1C=CC(=O)[C@@H]1CCCCCCC(=O)O`: 0.9 (inactive), 0.638, 4870 and 5400.
The matching figures for `COc1ccc(/C=C/C(=O)Nc2c(O)cccc2C(=O)O)cc1OC`: 0.585 (active), 0.687, 3430 and 5870.
The matching figures for `CCCCCCCCCCCCCC(=O)OCC`: 1.01 (inactive), 1.49, 5310 and 5240.
With `O=C(O)CCC/C=C\C[C@@H]1[C@@H](/C=C/[C@@H](O)COc2ccccc2)[C@H](O)C[C@@H]1O`, the fold change by setting is: under setting [1], 0.956 (inactive); under setting [2], 1.11. The cell count by setting is: under setting [3], 6410; under setting [4], 6700.
Taken in the same sequence, the figures for `CC(C)[C@H](O)CC[C@@H](C)[C@H]1CC[C@H]2[C@@H]3CC=C4C[C@@H](O)CC[C@]4(C)[C@H]3CC[C@]12C` were 0.898 (inactive), 0.825, 5260 and 5860.
As to `O=C(O)CCC/C=C\C[C@@H]1[C@@H](CC[C@@H](O)CCc2ccccc2)[C@H](O)C[C@@H]1O`, the fold change was 0.863 (inactive) under setting [1] and 1.41 under setting [2]. The cell count runs as follows: under setting [3], 5880; under setting [4], 6810.
As for `COc1cc(/C=C/c2ccc(Cl)cc2)cc(OC)c1`, the fold change is, setting by setting: under setting [1], 1.01 (inactive); under setting [2], 0.802. Besides, the cell count under setting [3] was found to be 6120 and the cell count under setting [4] turned out to be 6070.
Taken in the same sequence, the figures for `CCCCC[C@H](O)/C=C/[C@H]1C(=O)C[C@H](O)[C@@H]1C/C=C\CCCC(=O)NC(CO)CO` were 0.913 (inactive), 1.9, 5680 and 6220.
For the compound `CCCCC[C@H](O)CC[C@@H]1[C@H]2Cc3cccc(OCC(=O)O)c3C[C@H]2C[C@H]1O`, the fold change under setting [1] was 0.95 (inactive) and the fold change under setting [2] was found to be 1.46. In addition, the cell count is 6200 under setting [3] and 6530 under setting [4].
Regarding `CCCCC[C@H](O)/C=C/[C@H]1C(=O)C[C@H](O)[C@@H]1C/C=C/CCCC(=O)O`, the fold change runs as follows: under setting [1], 0.96 (inactive); under setting [2], 1.11. For the same compound, the cell count reads like this: under setting [3], 5890; under setting [4], 6130.
The matching figures for `CCCCCCCCCCCCCCCCSC[C@H](COP(=O)([O-])OCC[N+](C)(C)C)NC(=O)CCCCCCCCCCCCCCC`: 1.04 (inactive), 0.778, 6260 and 6010.
The matching figures for `CCCCC[C@H](O)/C=C/[C@@H]1[C@@H](CCCCCCCO)[C@@H](O)C[C@H]1O`: 0.922 (inactive), 1.15, 5540 and 6010.
The matching figures for `OCC(O)[C@@H](O)CO` (some centres not stated): 0.92 (inactive), 0.896, 8910 and 9680.
Take `CCCCCCCCCCCCCCCC(=O)NCCS(=O)(=O)O`: the fold change runs as follows: under setting [1], 1.07 (inactive); under setting [2], 0.86. The cell count under setting [3] was 6370 and the cell count under setting [4] is 5950.
Regarding `CC(C)[C@H](O)C(=O)O`, the fold change is, setting by setting: under setting [1], 0.982 (inactive); under setting [2], 1.05. For the same compound, the cell count amounted to 5470 under setting [3] and 5570 under setting [4].
Take `CCCCCCCCCC(=O)NC(CN1CCOCC1)C(O)c1ccccc1` (configuration not stated): the fold change is, setting by setting: under setting [1], 1.03 (inactive); under setting [2], 0.968. Moreover, the cell count came out at 5830 under setting [3] and 5670 under setting [4].
The matching figures for `CCCCC(C)(O)C/C=C/[C@H]1[C@H](O)CC(=O)[C@H]1CCCCCCC(=O)OC` (some centres not stated): 1.02 (inactive), 1.88, 5420 and 5290.
Taken in the same sequence, the figures for `CCCCCCCCCCCC(=O)NC[C@]1(C)CCC[C@]2(C)c3ccc(C(C)C)cc3CC[C@@H]12` were 0.97 (inactive), 1.59, 6180 and 6370.
The matching figures for `O=C(NCc1ccncc1)C12CC3CC(C1)CC(c1ccc(Cl)cc1)(C3)C2`: 0.915 (inactive), 1.12, 4010 and 4380.

These data come from PubChem BioAssay.
